An excerpt weighted towards active compounds, which were near 3.3% of everything screened.
SMARCA2 activ = increases SMARCA2 function in MMTV reporter cells. MG213 cells, MMTV-luciferase reporter, dexamethasone, overnight. activation, % at 9.1 µM. 370,000 tested, 1% active. AID 652017; in the data active = activation above about 7.8%;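 also: 0% = vehicle wells and 100% = reference activator wells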
697 NFkB inh = inhibitors of the PMA/ionomycin-induced NF-kB reporter in 697 B cells | 697 B-cell NF-kB luciferase reporter, 16 h | inhibition, % at 4 µM | 330,000 tested, 0.33% active | AID 435022; in the data active = inhibition above about 35%
esBAF inh = SWI/SNF esBAF complex inhibition | mouse ES cells, Bmi1-luciferase knock-in reporter, 24 h; 100% = twice the neutral-well signal | reporter increase, % at 12.5 µM | 350,000 tested, 2% active | AID 602393; in the data active = activation above about 40%;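 also: 0% = median of the plate's neutral control wells and 100% = double that signal; a rise in the Bmi1 reporter signal indicates esBAF inhibition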
Gli-Sufu antag = Gli-Sufu pathway antagonism; Sufu-KO-LIGHT fibroblasts, Gli luciferase reporter luminescence; inhibition, % at 5 µM; 340,000 tested, 0.74% active; AID 588413;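 active = inhibition above about 55%, limit read from the data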;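 also: 0% = DMSO-treated cells and 100% = wells with medium but no cells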
Jurkat NFkB inh = inhibitors of the PMA/ionomycin-induced NF-kB reporter in Jurkat cells. PMA/ionomycin-induced NF-kB luciferase reporter, luminescence. inhibition, % at 4 µM. 330,000 tested, 0.53% active; in the data active = inhibition above about 50%
Active calls of the source: *; . = no result given.

SMILES	SMARCA2 activ	697 NFkB inh	esBAF inh	Gli-Sufu antag	Jurkat NFkB inh
O=C(Nc1ccc(F)c(Cl)c1)c1ccccc1	3	-47	70*	-79	-70
CCCCCCC(=O)c1c(C)[nH]c(C(=O)OCC)c1C	0	-77	55*	-9	-18
Cn1c(=N)n(CC(=O)C(C)(C)C)c2ccccc21	3	-17	51*	-18	-22
O=C(NC(=S)Nc1ccccc1)c1cccs1	5	-114	78*	-21	-81
O=C1NC(c2ccc(O)cc2)Nc2ccccc21 (stereo not drawn)	0	-9	19	-8	8
Cc1cc(C)n(CC(=O)NC2CCCc3c2cnn3-c2ccc(C)c(C)c2)n1 (stereo not drawn)	-2	-56	59*	-20	-19
Cc1ccc(S(=O)(=O)N/N=C/c2ccc(OS(=O)(=O)c3ccc(C)c([N+](=O)[O-])c3)cc2)cc1	3	2	-2	25	-13
Cc1ccccc1C(=O)Nc1cccc(C(=O)N/N=C/c2ccc3c(c2)OCO3)c1	-1	-16	43*	-49	-2
COc1cc(NC(=O)CN(C)S(=O)(=O)c2cccs2)cc(OC)c1	3	-39	6	-4	-30
CCc1cccc(NC(=O)Nc2cccs2)c1	6	-28	59*	34	-39
Nc1ccccc1-n1nc2ccc3ccccc3c2n1	2	.	41*	.	.
O=C(Nc1ccc2nsnc2c1)NC1CCCCC1	5	-83	60*	-72	-106
CC(C)NC(=O)c1ccccc1-c1ccccc1	-1	-11	-1	5	-9
Cc1cc(O)c(C(=O)/C=C/c2ccc(Cl)cc2)c(=O)o1	1	-17	30	0	-37
CC(C)C#Cc1ccc2c(c1)O[C@H](CN(C)S(=O)(=O)c1cn(C)cn1)[C@@H](C)CN([C@H](C)CO)S2(=O)=O	.	.	5	.	.
OCc1cc(Br)ccc1OCc1nc2ccccc2s1	.	-159	77*	4	-136
CCCn1c2c(c(=N)c3c1CCC3)CCC2	-7	3	.	21	36
O=C(CCN1CCCCC1)N[C@H]1C=C[C@H](CC(=O)N2CCC(Cc3ccccc3)CC2)O[C@H]1CO	.	.	9	.	.
C[C@@H]1CN([C@H](C)CO)C(=O)Cc2cc(NC(=O)Nc3ccccc3)ccc2O[C@@H]1CN(C)S(C)(=O)=O	.	.	-2	.	.
COc1ccc(NC(=O)c2sccc2C)c([N+](=O)[O-])c1	2	-76	55*	-54	-34
CSc1cccc(NC(=O)/C=C/c2ccccc2)c1	1	-81	62*	-92	-88
OCCOCCNc1ncnc2c1cnn2-c1ccccc1	7.8*	-44	9	-84	-41
COc1ccc(NC(=O)c2cc(C3CCCCN3S(=O)(=O)Cc3ccccc3)on2)cn1 (stereo not drawn)	1	.	51*	.	.
CO[C@H]1CN(C)C(=O)c2cc(NS(=O)(=O)c3ccc(C)cc3)ccc2OC[C@H](C)N(C(=O)NC(C)C)C[C@@H]1C	.	.	2	.	.
O=c1[nH]c(/C=C/c2cccc3ccccc23)nc2ccccc12	3	12	.	-38	-22
SMILES	SMARCA2 activ	697 NFkB inh	esBAF inh	Gli-Sufu antag	Jurkat NFkB inh
O=C(O)c1cncc(C#Cc2ccccc2)c1	-1	-9	13	15	0
O=C(C[C@@H]1C[C@@H]2c3cc(NS(=O)(=O)c4ccc(F)cc4)ccc3O[C@@H]2[C@H](CO)O1)N1CCOCC1	.	.	6	.	.
CCN1CCN(c2nc(Nc3ccccc3F)nc(N)c2[N+](=O)[O-])CC1	0	12	7	-18	-22
Nc1c(-c2cccc(Cl)c2)cnn1-c1ccccc1	3	-40	52*	-48	-42
O=c1[nH]c(SCc2nc3c(cnn3-c3ccccc3)c(=O)[nH]2)nc2ccccc12	1	.	44*	-65	.
Cc1ccc(NCc2ccccc2O)cc1C	2	-14	68*	-2	-11
Cc1ccc(S(=O)(=O)c2nc(-c3ccco3)oc2NCC2CCCO2)cc1 (stereo not drawn)	1	.	.	-6	.
O=c1[nH]c(/C=C/c2ccccn2)nc2ccccc12	3	-52	44*	-40	-68
Cc1ccccc1-c1cnc2c(c1)C(=O)N([C@H](C)CO)C[C@@H](C)[C@H](CN(C)Cc1cncnc1)O2	.	.	4	.	.
c1ccc(Oc2cc(-c3ccccc3)nc(-c3ccccc3)n2)cc1	-1	-5	.	3	-14
O=C(O)c1ccccc1SCc1csc(-c2ccccc2)n1	3	-16	47*	-1	7
CC(/C=N/Nc1nc(C)cc(=O)[nH]1)=C\c1ccccc1	-4	7	10	-36	7
O=C(c1cccnc1)N1CC[C@@H]2[C@H](CO)Nc3ccc(C#Cc4cccnc4)cc3[C@@H]21	.	.	-2	.	.
COc1ccc2sc(NCc3ccccc3)nc2c1	2	-89	99*	-75	-97
c1ccc(-n2ncc3c(NCCN4CCOCC4)ncnc32)cc1	5	-49	47*	-41	-64
O=c1cc(-c2ccccc2)oc2ccc(Br)cc12	7.8*	-134	15	-74	-140
COC(=O)c1ccc2c(C)c(C3(O)CCCCC3)[nH]c2c1	4	-25	66*	-25	1
CC=Cc1ccc2n(c1=O)C[C@H]1[C@H](CO)[C@@H](C(=O)Nc3ccc(-c4ccccc4)cc3)N(CC)[C@@H]21 (mixture of isomers)	.	.	46*	.	.
Cc1ccc(NC(=O)NC(=O)N(c2ccccc2)S(C)(=O)=O)cc1	1	-35	76*	-11	-50
CNC[C@H]1OCCCC[C@H](C)Oc2ccc(NC(=O)C3CCCCC3)cc2C(=O)N([C@H](C)CO)C[C@@H]1C	.	.	-5	.	.
c1ccc(COc2ccc(-c3cc4nc(NCCOc5ccccc5)ccn4n3)cc2)cc1	-5	.	5	.	.
CCC1CCC(NC(=O)Nc2cccc(OC)c2)CC1 (stereo not drawn)	7	-183	83*	-91	-119
Clc1cccc(CNc2ccn3nc(-c4ccc(OCc5ccccc5)cc4)cc3n2)c1	-1	.	17	.	.
O=C(N[C@@H]1CC[C@H](CCNC(=O)C2CC2)O[C@@H]1CO)c1ccncc1	.	.	4	.	.
CCCN1CCC(Oc2cccc(C(=O)NCCc3ccccc3)c2)CC1	4	-38	51*	11	-48
C[C@H](CO)N1C[C@H](C)[C@@H](CN(C)Cc2ccc3c(c2)OCO3)Oc2ccc(NS(=O)(=O)c3ccccc3)cc2CC1=O	.	.	2	.	.
Cn1ccsc1=NC(=O)c1ccc(Cl)c([N+](=O)[O-])c1	4	-2	83*	0	-21
COc1ccc2c(c1)C(=NN)c1cc(OC)ccc1-2	5	-46	43*	-34	-55

Source: PubChem BioAssay
